CHX counter – counter-screen for Shiga toxin inhibitors: cycloheximide protein synthesis inhibition; max response, %; AID 2314; 300,000 compounds, 12% hits; cell reporter, cycloheximide protein synthesis inhibition counterscreen; in the data active = max response mostly above about 13%, no sharp cut-off; inactive = mostly below about 14%; also: read at 38.3 µM for the half of the compounds with a filed dose
Shiga inhibitor – inhibitors of Shiga toxin in Vero cells; inhibition, % at 38.7 µM; Vero cells, Shiga toxin protein synthesis inhibition reporter; 290,000 compounds, 9.2% hits; in the data active = inhibition mostly above about 28%, no sharp cut-off; inactive = mostly below about 43%
FMDV inh – blocks foot and mouth disease virus | FMDV antiviral cell-based qHTS | Potency, µM (titrated, usually from 57.9 µM), usual class: inhibitors | 410,000 compounds, 1.2% hits | AID 1159524; calls by dose curve; tested in HEK293T cells; also: read-out not given here; nearly all actives have a fitted effect of over 45% in size
LASV entry inh – inhibitors of Lassa virus binding or cell entry. 300,000 compounds, 1.2% hits. AID 540256. Lassa virus pseudotype entry inhibition, cell reporter. Potency, µM (series often up to 37.9 µM), usual class: inhibitors; calls by dose curve; tested in HEK293 cells; also: nearly all actives have a fitted effect of over 50% in size
Marburg entry inh – inhibitors of Marburg virus binding or cell entry; Marburg virus pseudotyped entry inhibition, cell reporter; Potency, µM (top dose mostly 37.8 µM), most hits filed as inhibitors; 300,000 compounds, 1.8% hits; AID 540276; calls by dose curve; tested in HEK293 cells
HCV inh – HCV inhibition. Huh7.5.1 HCVcc-Cre infection, luciferase reporter, 44 h. Potency, µM (doses to about 41.8 µM), usual class: inhibitors. 340,000 compounds, 3.4% hits; active = well fitted inhibition curve with a large enough effect; inconclusive = small, poorly fitted or top-dose-only effect, or another doubt; inactive = no such curve, though single readings can be large or run the other way
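Infectious HCVcc-Cre (~0.5 moi) was added to cells just after compound, with cells seeded 4 h earlier at 1,000 per well. Luciferase activity after 44 h culture reported infection; substrate was incubated 15 min at room temperature before reading.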
Of the large screens only hits and unclear results are named; the others gave an inactive call. Most compounds without a hit are left out; they make up all but 13% or so of the library.

N#C/C(=C\c1ccc2c(c1)OCCO2)C(=O)Nc1nccs1	Shiga inhibitor 94 (no result: LASV entry inh)
CCOC(=O)c1ccc(NC(=S)NCc2ccccc2)cc1	CHX counter 11.6 (no result: LASV entry inh, Marburg entry inh)
CN(C)CCNC(=O)C(=O)NCC(c1cccnc1)N1CCN(c2ccc(F)cc2)CC1 (centres undefined)	none (no result: CHX counter, Shiga inhibitor, Marburg entry inh, HCV inh)
CCOC(=O)c1oc2cccc(OC(C)=O)c2c1C	CHX counter 39, Shiga inhibitor 68
CC(=O)Nc1ccc(SCc2ncc(-c3ccccc3)o2)cc1	CHX counter 44, Shiga inhibitor 90, Marburg entry inh inconclusive
CCc1nccn1CCC(=O)NC1CC(C)(C)Cc2c1cnn2-c1ccc(OC)cc1 (centres undefined)	none (no result: LASV entry inh, Marburg entry inh)
COc1cccc(C2(O)CC(C(F)(F)F)=NN2C(=O)c2ccccn2)c1 (centres undefined)	CHX counter 38.4, Shiga inhibitor 64.5, LASV entry inh inconclusive, Marburg entry inh inconclusive
COc1ccc(CCNC(=O)c2ccc3c(c2)ncn3-c2ccc(C(C)C)cc2)cc1OC	LASV entry inh inconclusive (no result: CHX counter, Shiga inhibitor, Marburg entry inh, HCV inh)
COc1ccc(NC(=O)c2cc3sccc3n2Cc2ccc(F)cc2)cc1OC	CHX counter 24.8, HCV inh inconclusive
Cc1cccc(N2CCN(C(=O)CNC(=O)c3cccc([N+](=O)[O-])c3)CC2)c1C	FMDV inh inconclusive, Marburg entry inh inconclusive, HCV inh 11.2µM
COC(=O)C(NC(=O)c1ccco1)(Nc1nc(C2CC2)cs1)C(F)(F)F (centres undefined)	Marburg entry inh inconclusive
CCOC(=O)c1c(C)[nH]c(C(=O)OCC(=O)NCc2ccccc2)c1C	HCV inh inconclusive (no result: CHX counter, Shiga inhibitor, LASV entry inh, Marburg entry inh)
CCCc1nn(C)c(C(=O)Nc2cccc(C)c2)c1Cl	CHX counter 58, Shiga inhibitor 55, LASV entry inh inconclusive
CC1=N/C(=C/c2ccco2)C(=O)O1	none
COc1ccc(NC(=O)c2cccs2)cc1OC	CHX counter 18.8
CCOC(=O)c1ccc(NC(=S)Nc2ccccn2)cc1	CHX counter 26.5, Shiga inhibitor 39.8, LASV entry inh inconclusive, Marburg entry inh inconclusive
C=CCN1CCN(C(=O)CSc2ccccc2)CC1	CHX counter 34.1, Shiga inhibitor 32.2 (no result: LASV entry inh, Marburg entry inh)
Cc1cc(OCC(=O)N2CCCC2)cc(C)c1Cl	CHX counter 9.4, HCV inh inconclusive
CCOc1cc(S(=O)(=O)n2c(C)nc3ccccc32)ccc1F	Marburg entry inh inconclusive
COc1cccc(/C=C2\SC(=S)N(C(Cc3ccccc3)C(=O)O)C2=O)c1 (centres undefined)	none
COC(=O)c1cc(C(=O)OC)cc(N2C(=O)CC(NNC(=O)c3ccccc3Br)C2=O)c1 (centres undefined)	none
O=C(Cn1cc([N+](=O)[O-])ccc1=O)NC1CCCCC1	none (no result: CHX counter, Shiga inhibitor, LASV entry inh, Marburg entry inh)
CCOC(=O)C(=Cc1ccc(-n2ccnc2)cc1)C(=O)OCC	FMDV inh 22.4µM, LASV entry inh inconclusive, Marburg entry inh inconclusive, HCV inh inconclusive
O=C(Cn1cnc2ccccc21)Nc1ccc(F)c(F)c1	HCV inh inconclusive (no result: LASV entry inh, Marburg entry inh)
CN(c1ccc(C(=O)Nc2cccnc2)cc1)S(=O)(=O)c1ccccc1	FMDV inh inconclusive, HCV inh inconclusive
O=C(O)CCn1c(-c2ccccn2)nc2ccccc21	CHX counter 11
CCNC(=O)NC(=O)C(C)OC(=O)C(C)(C)Oc1ccc(Cl)cc1 (centres undefined)	LASV entry inh inconclusive
COc1cc2c(-c3ccc4cc[nH]c4c3)c(-c3ccsc3)oc(=O)c2cc1OC	HCV inh inconclusive (no result: CHX counter, Shiga inhibitor, LASV entry inh, Marburg entry inh)
CC(C)CCNC(=O)NC(=O)CSc1ccc(S(=O)(=O)N2CCOCC2)cn1	none (no result: CHX counter, Shiga inhibitor, LASV entry inh, Marburg entry inh)
COc1ccc(/C=C(/NC(=O)c2ccccc2)C(=O)NCc2ccco2)cc1	none
CCOC(=O)c1cn2nc(Oc3ccc(OC)cc3)ccc2n1	none (no result: LASV entry inh, Marburg entry inh)
O=C(O)C(Cc1cnc[nH]1)NS(=O)(=O)c1ccc(Br)cc1 (centres undefined)	none
O=[N+]([O-])c1ccc(-c2csc(N/N=C/c3cccnc3)n2)cc1	none (no result: LASV entry inh, Marburg entry inh)
CCOC(=O)CC1C(=O)NCCN1C(=O)c1cccc(OC)c1 (centres undefined)	none (no result: LASV entry inh, Marburg entry inh)
Fc1ccc(Nc2nc3ccccc3s2)cc1	CHX counter 40, Shiga inhibitor 120, Marburg entry inh inconclusive
Cn1cnnc1SCC(=O)Nc1ccc2ccccc2c1	none (no result: CHX counter, Shiga inhibitor)
Cc1ccccc1Nc1nc(N)nc(COC(=O)c2ccc(O)cc2)n1	CHX counter 20.4, LASV entry inh inconclusive
COc1ccc(CN2CCC2(C)C(=O)NCCNC(C)=O)c2ccccc12 (centres undefined)	none (no result: CHX counter, Shiga inhibitor, LASV entry inh, Marburg entry inh, HCV inh)
CCCN(CCC)CCNC(=O)c1cc2c(-c3ccc(Cl)cc3)nn(C)c2s1	FMDV inh inconclusive, Marburg entry inh 3.98µM, HCV inh 8.91µM
O=c1cc(-c2ccc(O)cc2)oc2cc(O)c(C3OC(CO)C(O)C(O)C3O)c(O)c12 (centres undefined)	none (no result: LASV entry inh, Marburg entry inh)
CCN(CC)C(=O)CSc1ncnc2c(-c3ccc(OC)cc3)nsc12	none (no result: FMDV inh, LASV entry inh, Marburg entry inh, HCV inh)
CCN(c1ccccc1)c1nnc(NC(=O)Nc2cccc(Cl)c2C)s1	Marburg entry inh inconclusive (no result: CHX counter, Shiga inhibitor, HCV inh)
Cc1ccc(CN2CCC[C@]3(N[C@H](c4ccccc4)[C@@H]4C(=O)N(Cc5ccccc5)C(=O)[C@@H]43)C2=O)cc1	none (no result: CHX counter, Shiga inhibitor, LASV entry inh, Marburg entry inh, HCV inh)
COc1cc(C=C(c2nc3ccccc3s2)c2nc3ccccc3s2)ccc1O	CHX counter 22.6, Marburg entry inh inconclusive, HCV inh inconclusive
O=C(COc1ccccc1Cl)NCc1ccco1	CHX counter 22.5, Marburg entry inh inconclusive
CCOc1ccc(C(=O)N(Cc2sccc2C)C2CCS(=O)(=O)C2)cc1 (centres undefined)	none (no result: CHX counter, Shiga inhibitor, HCV inh)
Cc1cc(C(=O)Nc2nnc(C3CCCCC3)s2)no1	none
COc1ccc(C(NC(=O)C2CCN(C/C=C/c3ccc(OC(C)=O)c(OC)c3)CC2)c2ccccn2)cc1 (centres undefined)	none (no result: CHX counter, Shiga inhibitor, LASV entry inh, Marburg entry inh, HCV inh)
O=c1c(Cl)c(Nc2cccc(Cl)c2)cnn1-c1nc2ccccc2s1	CHX counter 88, Shiga inhibitor 69, LASV entry inh inconclusive, Marburg entry inh inconclusive
Cc1ccc(C(=O)Cn2nnc3ccccc32)cc1	CHX counter 38, Shiga inhibitor 66, Marburg entry inh inconclusive
COc1ccccc1C(=O)NNC(=S)Nc1ccccc1	Marburg entry inh inconclusive
COc1ccc(NC(=O)c2ccco2)cc1NC(=O)c1cc(OC)c(OC)c(OC)c1	none (no result: CHX counter, Shiga inhibitor, HCV inh)
Cc1cc(Nc2cccc(Cl)c2)n2ncnc2n1	none
Cn1c(=O)oc2cc(S(=O)(=O)Nc3ccccc3O)ccc21	LASV entry inh inconclusive
O=C(CSc1ccccc1Cl)c1ccco1	CHX counter 26, LASV entry inh inconclusive
CCN(CC)CCCNc1oc(/C=C/c2ccccc2)nc1C#N	CHX counter 22.4, HCV inh inconclusive (no result: LASV entry inh, Marburg entry inh)
Cn1cnnc1SCC(=O)Nc1ccccc1	none (no result: LASV entry inh, Marburg entry inh)
Cc1ccc(CNC2=NCCS2)cc1	CHX counter 17, Marburg entry inh inconclusive
Cc1ccc(S(=O)(=O)NC(=NC(C)C)c2ccccc2)cc1	none (no result: LASV entry inh, Marburg entry inh)
COc1cc(NS(=O)(=O)c2cn(C)cn2)cc(OC)c1OC	none
COc1cc(C2C(C#N)=C(N)N(Nc3ccccc3)C3=C2C(=O)CC(C)(C)C3)ccc1OCc1cccc(F)c1 (centres undefined)	LASV entry inh inconclusive, Marburg entry inh 1.8µM, HCV inh inconclusive
O=C(Nc1cc(F)ccc1F)C1CCN(S(=O)(=O)c2cccc3nonc23)CC1	none
